This note sets out measurements from PubChem BioAssay.

Assay [1] addresses Cell division control protein 42 homolog (Homo sapiens) (UniProt P60953). Kind of assay: inhibition of fluorescent GTP binding to constitutively active Cdc42 – biochemical, multiplex bead flow cytometry, Bodipy-FL-GTP, dose response (AID 1333;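 active = fitted half-maximal concentration within the tested dose range, moderate curve steepness, a statistically real signal drop, and little compound fluorescence or tag-binding interference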). A general note: Flow cytometry measures light scatter and fluorescence of single cells or particles in a stream.
Assay [2] has the same target. The experiment in a line: inhibition of fluorescent GTP binding to wildtype Cdc42 – biochemical, multiplex bead flow cytometry, Bodipy-FL-GTP, dose response (AID 1334;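 active = fitted half-maximal concentration within the tested range, moderate curve steepness, significant signal drop, and little compound fluorescence or bead-linkage interference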). Conditions: bead-based flow cytometry, Bodipy-FL-GTP binding to GST-Cdc42; at 100 µM (top of the series) unless noted.
For assay [3], the target named is GTPase HRas (Homo sapiens) (UniProt P01112). The experiment in a line: Ras wt fluorescent GTP loading blockade – biochemical, wildtype, multiplex bead flow cytometry, dose response (AID 1335). The following applies: bead-based flow cytometry, Bodipy-GTP binding to GST-Ras; at 100 µM (top of the series) unless noted.
Chain of GTPase HRas (Homo sapiens) (P01112 whole entry, looked up): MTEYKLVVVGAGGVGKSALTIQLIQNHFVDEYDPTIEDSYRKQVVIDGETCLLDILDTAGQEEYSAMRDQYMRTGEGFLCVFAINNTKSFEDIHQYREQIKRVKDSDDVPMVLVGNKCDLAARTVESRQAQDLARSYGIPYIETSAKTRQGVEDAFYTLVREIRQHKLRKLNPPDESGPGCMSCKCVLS
The subject of assay [4] is Ras-related protein Rab-7a (dog), GTP binding. Kind of assay: blockers of fluorescent GTP binding to Rab7 – biochemical, wildtype, multiplex bead flow cytometry, dose response (AID 1336; call rule not given here).
Assay [5] concerns the target Ras-related C3 botulinum toxin substrate 1 (Homo sapiens) (UniProt P63000). Kind of assay: inhibition of wildtype Rac1 nucleotide loading – biochemical, multiplex bead flow cytometry, dose response (AID 1340;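 active = dose curve with midpoint inside tested range, moderate steepness, plateau gap beyond fit error, low compound glow and bead-link interference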). The following applies: GST-Rac1 beads, Bodipy-FL-GTP binding; at 100 µM (top of the series) unless noted.
The target in assay [6] is GTPase HRas (Homo sapiens) (UniProt P01112). The experiment in a line: blockade of GTP loading onto mutant Ras – biochemical, activated mutant, multiplex bead flow cytometry, dose response (AID 1341;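 active = dose-response curve with midpoint inside the tested range, moderate steepness, significant amplitude and little compound fluorescence or bead-attachment interference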;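 also: GST-tagged constitutively activated Ras mutant immobilized on beads and multiplexed with other GTPases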).

For part of these data: Results with a measured potency or affinity are listed apart. Active and inactive are the calls of the source.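 The calls were made as follows, unless noted: active = fitted half-maximal concentration within 10 nM to 100 µM, steepness 0.5 to 2, significant signal drop, low assay interference; inactive = the rest.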

Chain of Cell division control protein 42 homolog (Homo sapiens) (P60953 whole entry, looked up): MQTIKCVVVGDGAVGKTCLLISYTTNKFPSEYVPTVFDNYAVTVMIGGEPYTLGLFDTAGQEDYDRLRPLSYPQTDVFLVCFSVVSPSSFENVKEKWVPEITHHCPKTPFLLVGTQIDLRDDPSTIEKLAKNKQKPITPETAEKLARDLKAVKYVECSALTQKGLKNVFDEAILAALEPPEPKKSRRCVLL

Turning to `Cc1c(C=O)c2ccccn2c1C(=O)c1ccc(Cl)c([N+](=O)[O-])c1`, the call in assay [1], in assay [4] and in assay [6] was inactive. The compound further gave a fluorescence, percent of control (lower = inhibition) in assay [2] of 31.5%. The same compound showed a GTP binding, percent of control in assay [3] of 78.3%. In assay [5], this compound yielded a GTP binding signal, raw median fluorescence (lower = inhibition) (MCF (arbitrary fluorescence units)) of 247.

`Cn1cc([C@@H]2C[C@H]3CN(Cc4cccc(Cl)c4)C(=O)[C@]34CCCN24)c2ccccc21`: the compound was classed as inactive in assay [1], in assay [4] and in assay [6]. This compound also had a fluorescence, percent of control (lower = inhibition) in assay [2] of 61.3%. For the same compound, in assay [3], the GTP binding, percent of control was 111%. This compound displayed a GTP binding signal, raw median fluorescence (lower = inhibition) (MCF (arbitrary fluorescence units)) in assay [5] of 276.

As to `O=C(COC(=O)C1(c2ccccc2F)CCCC1)Nc1ncc(C(F)(F)F)cc1Cl`, the outcome in assay [1], in assay [4] and in assay [6] was inactive. In assay [2], this compound returned a fluorescence, percent of control (lower = inhibition) of 47.6%. Besides, the GTP binding, percent of control in assay [3] is 60.4%. The compound also had a GTP binding signal, raw median fluorescence (lower = inhibition) (MCF (arbitrary fluorescence units)) in assay [5] of 194.

In the case of `COc1ccc(/C=N/NC(=O)c2cccnc2)cc1Cn1nc([N+](=O)[O-])c(Br)c1C`, the result in assay [1], in assay [4] and in assay [6] was inactive. This compound returned a fluorescence, percent of control (lower = inhibition) in assay [2] of 31.2%. Also, the GTP binding, percent of control in assay [3] amounted to 67%. Further, the GTP binding signal, raw median fluorescence (lower = inhibition) (MCF (arbitrary fluorescence units)) in assay [5] turned out to be 153.

`Nc1c(S(=O)(=O)c2ccccc2)c2nc3ccccc3nc2n1/N=C/c1cccc(O)c1`: the compound was called inactive in assay [1], in assay [4] and in assay [6]. The same compound returned a fluorescence, percent of control (lower = inhibition) in assay [2] of 91.2%. The compound further came in with a GTP binding, percent of control in assay [3] of 81.1%. Also, the GTP binding signal, raw median fluorescence (lower = inhibition) (MCF (arbitrary fluorescence units)) in assay [5] is 105.

Consider `O=C(Nc1cccc2ccccc12)c1cnccn1`, for which the compound was called inactive in assay [1], in assay [4] and in assay [6]. For the same compound, in assay [2], the fluorescence, percent of control (lower = inhibition) was found to be 85.4%. For the same compound, in assay [3], the GTP binding, percent of control worked out at 156%. The GTP binding signal, raw median fluorescence (lower = inhibition) (MCF (arbitrary fluorescence units)) in assay [5] was 181.

For `O=c1[nH]c2ccc(S(=O)(=O)NCc3ccccc3)cc2[nH]1`, the call in assay [1], in assay [4] and in assay [6] was inactive. Further, the fluorescence, percent of control (lower = inhibition) in assay [2] came out at 38.1%. Moreover, the GTP binding, percent of control in assay [3] came to 84.5%. The compound further yielded a GTP binding signal, raw median fluorescence (lower = inhibition) (MCF (arbitrary fluorescence units)) in assay [5] of 218.

Take `Oc1ccc(NC(=S)N=Nc2c(O)[nH]c3ccccc23)cc1`: the result in assay [1], in assay [4] and in assay [6] was inactive. In assay [2], this compound showed a fluorescence, percent of control (lower = inhibition) of 16.7%. In assay [3], this compound returned a GTP binding, percent of control of 62.5%. In assay [5], this compound returned a GTP binding signal, raw median fluorescence (lower = inhibition) (MCF (arbitrary fluorescence units)) of 62.8.

Consider `Cc1c(CCC(=O)O)c(=O)oc2cc3occ(-c4ccc(F)cc4)c3cc12`, for which the outcome in assay [1], in assay [4] and in assay [6] was inactive. Besides, the fluorescence, percent of control (lower = inhibition) in assay [2] was found to be 29.1%. For the same compound, the GTP binding, percent of control in assay [3] is 72.6%. In assay [5], this compound had a GTP binding signal, raw median fluorescence (lower = inhibition) (MCF (arbitrary fluorescence units)) of 160.

In the case of `CCCCCCCCCCCCCCCC(=O)Nc1cccc(C#CC(=O)c2ccc([N+](=O)[O-])cc2)c1`, the outcome in assay [1], in assay [4] and in assay [6] was inactive. In addition, in assay [2], the fluorescence, percent of control (lower = inhibition) was 66%. The compound further came in with a GTP binding, percent of control in assay [3] of 186%. The compound also showed a GTP binding signal, raw median fluorescence (lower = inhibition) (MCF (arbitrary fluorescence units)) in assay [5] of 134.

In the case of `CCc1ccccc1NCc1sc(C(=O)O)cc1C`, the compound was called inactive in assay [1], in assay [4] and in assay [6]. In addition, the fluorescence, percent of control (lower = inhibition) in assay [2] turned out to be 61.1%. The compound further gave a GTP binding, percent of control in assay [3] of 87.1%. For the same compound, in assay [5], the GTP binding signal, raw median fluorescence (lower = inhibition) (MCF (arbitrary fluorescence units)) amounted to 31.9.

Turning to `COc1ccc(/C=C2/N=C(SCC(=O)Nc3cc(C)on3)N(c3ccccc3)C2=O)cc1`, the outcome in assay [1], in assay [4] and in assay [6] was inactive. In assay [2], this compound gave a fluorescence, percent of control (lower = inhibition) of 41.3%. This compound also yielded a GTP binding, percent of control in assay [3] of 54.1%. Moreover, the GTP binding signal, raw median fluorescence (lower = inhibition) (MCF (arbitrary fluorescence units)) in assay [5] is 177.

Regarding `CCC(C)(C)NC(=O)c1ccc2c(c1)N(CC(=O)OC)C(=O)C(C)(C)O2`, the result in assay [1], in assay [4] and in assay [6] was inactive. Also, in assay [2], the fluorescence, percent of control (lower = inhibition) worked out at 34.2%. The compound also displayed a GTP binding, percent of control in assay [3] of 82.4%. In assay [5], this compound came in with a GTP binding signal, raw median fluorescence (lower = inhibition) (MCF (arbitrary fluorescence units)) of 253.
